Values joined by “and” are separate entries in the source; they are usually repeats but may differ in a detail not shown here. Equal entries are not always repeated. Compounds without any hit were thinned out: in the full panel of roughly 79,000, 15% have a hit. Active and inactive are the calls of the source. No stated cut-off is given here; in the data, active means growth inhibition above about 70%; inactive means the rest.
How the values were obtained:
[1] = NCI Yeast Anticancer Drug Screen. Data for the rad50 strain (AID 155);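 further: 0% = growth of vehicle-only cultures of the same strain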; conditions: S. cerevisiae rad50 strain growth inhibition, stronger effect = higher value; at 50.0 µM unless noted
Summary of the method: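 A DNA repair-deficient yeast mutant serves as the test organism; compound-induced growth inhibition is calculated against vehicle-treated cells.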

[2] = NCI Yeast Anticancer Drug Screen. Data for the mec2-1 strain (AID 157); conditions: S. cerevisiae mec2-1 strain, stronger effect = higher value; at 50.0 µM unless noted
Summary of the method: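 Yeast mec2-1 mutant treated with compound. Readout: growth inhibition vs vehicle controls.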

[3] = NCI Yeast Anticancer Drug Screen. Data for the sgs1 mgt1 strain (AID 161);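 further: 0% = growth of cultures given vehicle only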; conditions: S. cerevisiae sgs1 mgt1 strain, stronger effect = higher value; at 50.0 µM unless noted
Summary of the method: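 Genetically altered yeast, compound exposure, growth inhibition relative to vehicle.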

[4] = NCI Yeast Anticancer Drug Screen. Data for the cln2 rad14 strain (AID 165);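 further: 0% = growth equal to vehicle treated cultures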; conditions: S. cerevisiae cln2 rad14 strain, stronger effect = higher value; at 50.0 µM unless noted
Summary of the method: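 cln2 rad14 yeast strain; compound exposure; growth inhibition read vs vehicle controls.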

[5] = NCI Yeast Anticancer Drug Screen. Data for the bub3 strain (AID 167); conditions: S. cerevisiae bub3 mutant strain, stronger effect = higher value; at 50.0 µM unless noted
Summary of the method: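 Inhibition values come from growth of compound-treated mutant yeast normalised to vehicle-treated controls.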

[6] = NCI Yeast Anticancer Drug Screen. Data for the mlh1 rad18 strain (AID 175); conditions: S. cerevisiae mlh1 rad18 strain growth inhibition, stronger effect = higher value; at 50.0 µM unless noted
Summary of the method: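 Yeast w/ defined DNA-repair lesions; compound exposure; growth vs vehicle controls → % inhibition.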

Measured: growth inhibition

Cc1ccc(C2=NN(c3ccccc3)C(c3ccccc3)C2NC2CCCCC2)cc1 (stereo not given)
inactive: [1] 41.1% | [2] -12.3% | [3] 19.6% | [4] -27.4% | [5] 0.5% | [6] 10.3%

O=C(O)c1ccc(Cl)o1
inactive: [1] 7.7% | [2] -3.6% | [3] -23.1% | [4] -1.05% | [5] 10.1% | [6] 5.6%

CC(=O)c1cccc(N=NN(C)C)c1
inactive: [1] 41% | [2] 36.5% | [3] 58% | [4] 6.35% | [5] 40.2% | [6] 46.8%

S=c1c2[nH]cnc2ncn1CCSC1=NC=NC2=NC=NC21 (stereo not given)
inactive: [1] 27.8% | [2] -23.6% | [3] -26.9% | [4] -22.8% | [5] -55% | [6] -8.6%

CC(C)=NOc1ccccc1[N+](=O)[O-]
inactive: [1] 8.65% | [2] 6.15% | [3] 7.15% | [4] -14.7% | [5] -13.2% | [6] 12.1%

Cc1nc2c(c(=O)[nH]1)C(c1ccccc1)C(C)(C)O2 (stereo not given)
inactive: [1] 3.6% | [2] -23.3% | [3] -3.6% | [4] -4.5% | [5] 6.15% | [6] 6.85%

C/C(=N\NC(=S)Nc1nccs1)c1ccccn1
active: [1] 96.7% | [2] 97.8% | [3] 97.6% | [4] 90.5% | [5] 96% | [6] 98.4%

CC(CN(CP(=O)([O-])[O-])CP(=O)([O-])[O-])N(CP(=O)([O-])[O-])CP(=O)([O-])[O-].N.N.[Pt+2] (stereo not given)
inactive: [1] -18.6% | [2] -20.5% | [3] -18.9% | [4] 23.6% | [5] 9.9% | [6] -10.8%

O=C(O)/C=C/c1cc(Br)sc1Br
inactive: [1] -2.05% | [2] 7.35% | [3] 5% | [4] -11.3% | [5] -0.95% | [6] 19.5%

CCCCCCCC/C=C\CCCCCCCC(=O)NN
inactive: [1] -7.85% | [2] 0.15% | [3] -4.25% | [4] -76% | [5] -2.7% | [6] -12.8%

O=C1c2ccccc2C(=O)c2cc3nc4c5ccccc5c5ccccc5c4nc3cc21
inactive: [1] -35% | [2] -21.2% | [3] -27.2% | [4] -37.6% | [5] 3.35% | [6] -13.6%

Clc1ccc(N=NNc2ccccc2)cc1
inactive: [1] 29.6% and 6.7% | [2] -0.85% and -2.8% | [3] -22.9% and -22.1% | [4] -30.1% and -10.1% | [5] -20.1% and -6.6% | [6] -16.4% and 30.2%

O=Cc1c[nH]c2ccc(F)cc12
inactive: [1] 9.85% | [2] -19.4% | [3] 20.6% | [4] 14.3% | [5] 19.9% | [6] 23.4%

O=C1C=C(c2ccccc2)C(c2ccccc2)C(c2ccccc2)C1 (stereo not given)
inactive: [1] 1.4% | [2] 21% | [3] 16.4% | [4] -5.35% | [5] 3.85% | [6] -3.1%

O=C(O)C1=CCCc2ccc3ccccc3c21
inactive: [1] 10.2% | [2] 6% | [3] 0.2% | [4] -20.4% | [5] -27.9% | [6] 6.25%

CCOc1ccc(C(C)c2cc3c(cc2OCC(=O)O)OCO3)cc1 (stereo not given)
inactive: [1] 0.65% | [2] -6.4% | [3] -8.45% | [4] 25.1% | [5] -6.9% | [6] -11.6%

COC(=O)C(CCC1(C)OCCO1)C(C)=O (stereo not given)
inactive: [1] -10.4% | [2] -0.85% | [3] -9% | [4] 7.65% | [5] -1.55% | [6] -13%

O=C(CSc1n[nH]c(=S)c2nc[nH]c12)c1ccc(Br)cc1
inactive: [1] 11.7% | [2] -0.2% | [3] 21.6% | [4] 33.1% | [5] -0.4% | [6] -8.65%

CC(=O)OCC1COC(c2ccc(C)cc2)O1 (stereo not given)
inactive: [1] 12.9% | [2] -2.1% | [3] -13.8% | [4] -2.5% | [5] -4.45% | [6] -11.8%

CO/C(=N\N=C\c1ccc(Cl)cc1Cl)c1ccncc1
inactive: [1] -25.9% | [2] -40.4% | [3] -53% | [4] -23.4% | [5] -27.8% | [6] -54.6%

O=C1CCCCCCCCCCCCCCCCC1
inactive: [1] -13.3% | [2] -5.85% | [3] -11.3% | [4] -7.25% | [5] -2.15% | [6] -13.9%

O=C(Oc1cc2c(cc1Br)OCO2)c1cccc2ccccc12
inactive: [1] 0.85% | [2] -30.3% | [3] 9.8% | [4] -48.7% | [5] 6.95% | [6] -27.2%

CCN1CCCC(C(=O)O)(c2ccccc2)CC1 (stereo not given)
inactive: [1] 1.75% | [2] -11.1% | [3] -6.2% | [4] -39% | [5] -1.15% | [6] 2%

Cc1cc(CSC(=N)N)c(CSC(=N)N)cc1C
inactive: [1] 9.75% | [2] -3.85% | [3] -2.45% | [4] -4.25% | [5] 4.65% | [6] 2.05%

C=CCN(CC=C)C(=O)Nc1cccc(C)c1
inactive: [1] -27.2% | [2] -43.9% | [3] 1.3% | [4] -3.15% | [5] -2.6% | [6] -21%

CC(Cl)S(=O)(=O)c1ccccc1 (stereo not given)
inactive: [1] 7.45% | [2] -4.05% | [3] -17.9% | [4] -42.5% | [5] 8.35% | [6] -14.3%

O=C(O)C(C(=O)N(c1ccccc1)c1ccccc1)c1ccccc1 (stereo not given)
inactive: [1] 9.8% | [2] -1.05% | [3] 21.5% | [4] -51.9% | [5] 18.7% | [6] 9.75%

CC(=O)c1ccc2c(c1)NC(=O)CC(C)N2 (stereo not given)
inactive: [1] 0.65% | [2] -1.25% | [3] 11.9% | [4] -25.6% | [5] 5.05% | [6] 0.3%

CCOC(=O)C(Cc1cc(N)c(Oc2ccc(OC)cc2)c(N)c1)NC(C)=O (stereo not given)
inactive: [1] -16.1% | [2] -36.9% | [3] -4.65% | [4] 14.9% | [5] -9.1% | [6] 5.25%

CN(C)c1ccc(/C=C(\C#N)C(=O)O)cc1
inactive: [1] 33.8% | [2] -12.9% | [3] 2.8% | [4] 11.7% | [5] 30.8% | [6] 38.2%

C#CCN(N=O)C(=O)NCCCCC(NC(C)=O)C(=O)NCc1ccccc1 (stereo not given)
inactive: [1] 3.4% | [2] -16.9% | [3] -16.9% | [4] 5% | [5] -16.2% | [6] -15.1%

CC(C)N=C(N)N=C(N)N
inactive: [1] 30.9% | [2] 13.5% | [3] 3.85% | [4] 3.9% | [5] 30.2% | [6] -3.2%

O=C(OC1c2cccc3cccc(c23)C1O)c1ccccc1 (stereo not given)
inactive: [1] 8.2% | [2] -2.45% | [3] 1.55% | [4] 2.65% | [5] 5.85% | [6] 1.75%

COc1ccc(N=C=Nc2ccc(OC)cc2)cc1
inactive: [1] -1.45% | [2] -15% | [3] 4.15% | [4] 9.6% | [5] -10.2% | [6] -13.6%

Cc1cc(N(CCC#N)CCC#N)ccc1/C=N/NC(=O)c1ccccc1
inactive: [1] 6.1% | [2] -2.35% | [3] -10.1% | [4] 6.3% | [5] 5.95% | [6] -47.5%

C=C(C)C(=O)O[C@H]1[C@H]2[C@H](OC(=O)[C@H]2C)[C@H](O)[C@@H](C)[C@@H]2C=CC(=O)[C@]21C
inactive: [1] 31.3% | [2] 30.5% | [3] 69.8% | [4] 47.2% | [5] 57.4% | [6] -31.1%

S=c1[nH]c2ccccc2c(=S)n1CN1CCCCC1
inactive: [1] -26.6% | [2] -27.4% | [3] -15.3% | [4] -13.1% | [5] 4.6% | [6] -11.9%

O=C(O)c1ccccc1SCCO
inactive: [1] -1.95% | [2] 18% | [3] 25.3% | [4] 47.8% | [5] -22.4% | [6] -3.8%

CCOC(=C\C(=O)NC)/C=C/c1ccc([N+](=O)[O-])cc1
inactive: [1] -5.75% | [2] 0.65% | [3] -6.1% | [4] -18.4% | [5] 5.85% | [6] -3.45%

OC(COc1cccc(C(F)(F)F)c1)CN1CCN(c2cccc(F)c2)CC1 (stereo not given)
active: [1] 98.7% | [2] 99% | [3] 99.1% | [4] 97.9% | [5] 98.7% | [6] 99%

CC1(O)CCCC1(C)O (stereo not given)
inactive: [1] -29.1% | [2] -21.1% | [3] -19.1% | [4] -38.9% | [5] -21.7% | [6] -23.8%

CC(=O)Sc1ccc2c(c1)-c1ccccc1C2=O
inactive: [1] 28.6% | [2] 27.2% | [3] 22.4% | [4] 8.25% | [5] 39.6% | [6] 16.9%

CN(C)CCN(C)C(=O)C1CCCN1C(=O)OCc1ccccc1 (stereo not given)
inactive: [1] -44.6% | [2] -56% | [3] -53.8% | [4] 9.3% | [5] -37.6% | [6] -46.8%

O=C1/C(=C/c2cccc([N+](=O)[O-])c2)Cc2ccccc21
inactive: [1] 12.7% | [2] -5.9% | [3] 5.65% | [4] 14.1% | [5] 17.6% | [6] 5.05%

CC(=O)OC1C(Br)CCCC1Br (stereo not given)
inactive: [1] -26% | [2] 4.25% | [3] 1.75% | [4] 1.9% | [5] 0.45% | [6] 15.8%

Source: PubChem BioAssay (NCI)
